Test results as given in the supplement of paper PMC9588786.
Values joined by “and” are separate entries in the source; they are usually repeats but may differ in a detail not shown here. Equal entries are not always repeated. ± gives the standard deviation of the averaged measurements.

System: HT-1080
Experiment: relative cell viability with RSL3 co-treatment (fraction of control); higher = stronger protection from RSL3-induced ferroptosis (higher viability)
Conditions: 10 µM
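Also: viability read as CCK-8 absorbance at 450 nm in cells co-exposed to the GPX4 inhibitor RSL3, relative to a 0.01% DMSO vehicle control.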

Row | Structure (SMILES) | relative cell viability
1 | CNC(=O)c1ccc(C)c(-n2c(C)cc(OCc3ccc(F)cc3F)c(Br)c2=O)c1 | 0.747 ± 0.067
2 | O=c1c(O)c(-c2ccc(O)c(O)c2)oc2cc(O)cc(O)c12 [Quercetin] | 0.703 ± 0.074
3 | CC(C)(C)c1nc(-c2cccc(NS(=O)(=O)c3c(F)cccc3F)c2F)c(-c2ccnc(N)n2)s1 | 0.577 ± 0.11
4 | CN(c1ncccc1CNc1nc(Nc2ccc3c(c2)CC(=O)N3)ncc1C(F)(F)F)S(C)(=O)=O | 0.763 and 0.527
5 | Cc1ccc(Nc2nccc(N(C)c3ccc4c(C)n(C)nc4c3)n2)cc1S(N)(=O)=O | 0.597 ± 0.15
6 | COC(=O)Nc1ccc(-c2nc(N3CCOCC3)c3cnn(C4CCN(C(=O)OC)CC4)c3n2)cc1 | 0.547 ± 0.18
7 | C=CC(=O)Nc1cccc(Oc2nc(Nc3ccc(N4CCN(C)CC4)cc3)nc3ccsc23)c1 | 0.55 ± 0.082
8 | Cc1cnc(Nc2ccc(N3CCN(C)CC3)cc2)nc1Nc1cccc(S(=O)(=O)NC(C)(C)C)c1 | 0.223 ± 0.061
9 | Nc1cccc(-c2cc3c(Oc4cccc(O)c4)ncnc3[nH]2)c1 | 0.483 ± 0.046
